This is a sample that favours compounds with a hit; in the whole collection about 3.1% have one here.
UHRF1 MBD2 ctr – UHRF1 methylated DNA binding inhibitors, primary screen, counter-screen for MBD2 inhibitor project, biochemical, TR-FRET, human UHRF1, single concentration; E3 ubiquitin-protein ligase UHRF1 (Homo sapiens), Q96T88; UHRF1 binding to methylated oligo; inhibition, % at 4.4 µM; actives 0.75% (n = 370,000); AID 687016, 2013; in the data active = inhibition above about 21%;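 note: UHRF1 SRA domain binding a hemimethylated CpG hairpin DNA probe; 0% = median of test compound wells and 100% = reference inhibitor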
MBD2 DNA inh – inhibitors of MBD2 binding to methylated DNA, primary screen, biochemical, TR-FRET, DNA-binding domain, human. Methyl-CpG-binding domain protein 2 (Homo sapiens), Q9UBB5. MBD2 binding to methylated oligonucleotide. inhibition, % at 4.4 µM. actives 0.31% (n = 370,000). AID 686964, 2013; in the data active = inhibition above about 13%
Target sequence (Q9UBB5 whole entry, looked up, the tested form may be a part): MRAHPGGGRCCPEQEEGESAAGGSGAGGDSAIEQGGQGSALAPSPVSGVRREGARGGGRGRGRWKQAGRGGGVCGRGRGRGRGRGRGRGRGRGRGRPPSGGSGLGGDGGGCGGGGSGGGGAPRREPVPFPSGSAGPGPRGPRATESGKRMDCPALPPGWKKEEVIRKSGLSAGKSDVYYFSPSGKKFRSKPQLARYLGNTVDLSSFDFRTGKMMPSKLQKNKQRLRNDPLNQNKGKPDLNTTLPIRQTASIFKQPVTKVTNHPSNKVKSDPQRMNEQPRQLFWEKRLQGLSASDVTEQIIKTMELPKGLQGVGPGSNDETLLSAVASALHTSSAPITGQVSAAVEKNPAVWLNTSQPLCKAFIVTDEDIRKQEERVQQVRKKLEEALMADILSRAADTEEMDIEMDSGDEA
LEDGF integ inh – blockers of LEDGF/p75-dependent integrase strand transfer – biochemical, TR-FRET, high throughput, primary screen; HIV-1 integrase (with human LEDGF/p75); TR-FRET IN-LEDGF/p75 DNA integration, Eu/Cy5; inhibition, % at 3.7 µM; actives 0.64% (n = 370,000);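 active = inhibition above the screen-wide mean plus 3 SD, cut at about 13% in these data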;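 note: signal is the Cy5 over europium emission ratio at 671 and 618 nm; 0% = plate median of compound wells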
Rin1 Abl inh – inhibitors of Rin1-Abl protein binding, primary screen, biochemical, TR-FRET; inhibition, % at 7.35 µM; actives 0.4% (n = 360,000); AID 588664, 2011; in the data active = inhibition above about 5%, passing the limit was not always enough
proKLK7 act – proKLK7 zymogen activators, primary screen, biochemical, fluorescence intensity | purified proKLK7, EDANS-DABCYL substrate fluorescence; 100% is mature enzyme control, 0% vehicle | activation, % at 7 µM | actives 0.9% (n = 370,000) | AID 652039, 2013;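 active = activation above the mean of all tested compounds plus 3 SD, computed per campaign excluding outliers beyond control limits, cut at about 13% in these data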
Neddyl block – inhibitors of cullin neddylation, primary screen, biochemical, TR-FRET, uHTS, NAE and Ubc12 | NEDD8-conjugating enzyme Ubc12 (Homo sapiens) + NEDD8-activating enzyme E1 regulatory … | calls only at 25 µM | actives 0.58% (n = 360,000); in the data active = inhibition above about 36%
Rin1-Abl confirm – Rin1-Abl binding inhibitor retest, confirmation, biochemical, TR-FRET | purified proteins | inhibition, % at 7.35 µM | shares compounds with Rin1 Abl inh | actives 49% (n = 1,300); in the data active = inhibition above about 6.5%
GFP quench-1 – GFP fluorescence inhibitors and quenchers, artefact control for Rin1-Abl interaction inhibitor project, biochemical. shares compounds with Rin1 Abl inh. inhibitors/quenchers counterscreen. actives 8.5% (n = 1,300). inhibition, % at 6.75 µM; in the data active = inhibition above about 6.5%;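 note: ABL1-eGFP fusion protein alone without its partner RIN1-SBP; 0% = protein with vehicle and 100% = wells lacking protein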
GFP quench dose – GFP fluorescence inhibitors and quenchers, dose response, artefact control for Rin1-Abl interaction inhibitor project, biochemical; shares compounds with Rin1 Abl inh; GFP fluorescence interference/quenching counterscreen; IC50, µM; 230 tested, under 10 active; AID 602182, 2012;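 note: ABL1-eGFP fusion protein alone without its RIN1 binding partner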
GFP quench-2 – GFP fluorescence inhibitors and quenchers, late-stage follow-up, artefact control for Rin1-Abl interaction inhibitor project, biochemical, dose response; shares compounds with Rin1 Abl inh; GFP fluorescence quenching counterscreen; IC50, µM; 25 tested, under 10 active
Numbers without * were called inactive; i = inactive; . = not tested or not shown; + = active, no number. Unless noted, the rule behind the calls is not given here.

SMILES	UHRF1 MBD2 ctr	MBD2 DNA inh	LEDGF integ inh	Rin1 Abl inh	proKLK7 act	Neddyl block	Rin1-Abl confirm	GFP quench-1	others
O=C(NNC1=Nc2ccccc2SC1)c1ccccc1F	5	-2	2	0	0	i	.	.
CCc1cccc(NC(=O)c2sc3nc4n(c(=O)c3c2C)CCC4)c1	0	2	-2	10*	0	i	-3	0
CCOC(=O)C1(Cc2ccccc2)CCN(Cc2cn[nH]c2-c2ccccc2)CC1	5	0	2	9.5*	0	i	-1	-1
Nc1ccc2c(c1)C(=O)C(=O)c1ccccc1-2	-15	5	-19	10*	1	i	5	4
COC(=O)c1ccccc1C(=O)N(c1ccccc1)c1ccccc1	-2	-1	1	2	0	i	.	.
CCOC(=O)C1CCCN(C(=O)c2c(-c3ccccc3Cl)noc2C)C1 (stereo not drawn)	-1	-1	-1	1	0	i	.	.
CC1(c2nnc(-c3ccncc3)o2)CC(c2ccc(Cl)cc2)=NO1 (stereo not drawn)	-4	-1	2	17*	1	i	23*	-2
COc1ccc(COC(=O)C2=C(C)NC(=O)NC2c2cccc(OC)c2OC)cc1 (stereo not drawn)	-2	-1	1	7.2*	0	i	3	0
COc1ccc(CC(=O)NNC(=O)c2cc(Cl)ccc2OC)cc1	-3	-1	2	1	0	i	.	.
CSc1ncc(C(=O)Nc2cccc(C)c2C)c(C)n1	-1	-2	-6	-2	0	i	.	.
Cc1ccc(C)c2[nH]c(=O)c(C(c3nnnn3Cc3ccco3)N3CCc4ccccc4C3)cc12 (stereo not drawn)	-10	-5	3	6.2*	-1	i	0	2
COc1ccc2oc(C(=O)NCC(c3ccco3)N(C)C)c(C)c2c1 (stereo not drawn)	2	5	3	40*	1	+	45*	2	GFP quench dose=>68;GFP quench-2=>68
COc1ccccc1N1CCN(S(=O)(=O)CCNC(=O)C2CCCCC2)CC1	-2	-8	-1	2	1	i	.	.
CCOC(=O)CCCCCC(=O)Nc1ccc2c(c1)C(=O)N([C@H](C)CO)C[C@H](C)[C@@H](CN(C)C(=O)Nc1ccc(OC)cc1)O2	.	.	.	16*	.	i	13*	0
CCOC(=O)c1[nH]c(=O)[nH]c1CSCCO	-1	1	1	8.1*	0	i	12*	0
CC(=O)N1c2ccc(S(=O)(=O)N3CCC(C(=O)Nc4cccc(C(F)(F)F)c4)CC3)cc2CC1C (stereo not drawn)	0	2	4	0	0	i	.	.
COCCc1ncc(CN2CCC(C(=O)Nc3cccc(-c4cscn4)c3)CC2)cn1	-2	-3	-5	13*	0	i	7.2*	-1
C[C@H](NC(N)=O)C(=O)Nc1ccc(N2CCOCC2)c(S(=O)(=O)Nc2ccc(Cl)cc2)c1	-1	2	0	-1	0	i	.	.
C[C@]12CCC(=O)C=C1CC[C@@H]1[C@@H]2CC[C@@]2(C)[C@H]1CC[C@]2(O)C(=O)CO	-1	-5	1	0	1	i	.	.
Cc1nnsc1C(=O)NNC(=O)c1cccc2ccccc12	0	0	3	0	-1	i	.	.
O=c1[nH]nc2c3ccccc3occ1-2	2	5	-4	.	0	i	.	.
CC(=O)C1=C(C)OC2(O)c3ccccc3C(=O)C12O (stereo not drawn)	2	-1	0	18*	0	i	18*	-1	GFP quench dose=>68
O=C(NS(=O)(=O)c1ccccc1[N+](=O)[O-])[C@H]1O[C@@H](n2ccc(=O)[nH]c2=O)[C@H](O)[C@@H]1O	0	-6	2	.	0	.	.	.
CN(C(=O)CCc1nnc(-c2ccc(-c3ccccc3)cc2)o1)C1CCOCC1	-1	1	-3	8.8*	0	i	0	2
O=C(NCc1ccccc1)c1ccccc1Br	-2	2	-2	7.8*	0	i	-3	-1
SMILES	UHRF1 MBD2 ctr	MBD2 DNA inh	LEDGF integ inh	Rin1 Abl inh	proKLK7 act	Neddyl block	Rin1-Abl confirm	GFP quench-1	others
CCn1c(SCC(=O)N2CCCCC2)nnc1-c1ccc(S(=O)(=O)N2CCN(C)CC2)cc1	0	-7	-3	0	0	i	.	.
COc1ccc2oc(C(=O)OCC(=O)NC(=O)c3ccccc3)c(C)c2c1	-2	2	0	-1	5	i	.	.
CSc1ccccc1OCc1cc(C(=O)N2CCNC(=O)C2)no1	0	0	1	48*	0	i	40*	-1	GFP quench dose=>68;GFP quench-2=>68
CNC(=O)c1ccc(-c2sc3nc(N4CCOCC4)c4c(c3c2N)CC(C)(C)OC4)o1	-4	0	-3	-3	-15	.	.	.
Cc1cc(C)cc(Cn2cc(CN3CC(N4CCN(Cc5ccccc5F)CC4)CS3(=O)=O)nn2)c1 (stereo not drawn)	11	2	-2	.	0	i	.	.
COc1ccc(CN2CCC(Oc3ccc(C(=O)N4CCCCC4)cc3)CC2)cc1C	-1	0	-3	15*	1	i	10*	-3
CCc1ccc(-c2nc(SCC(=O)N(C)C3CCS(=O)(=O)C3)n[nH]2)cc1 (stereo not drawn)	-3	3	-1	0	1	i	.	.
O=C(OCC(=O)N1CCN(c2ccc(F)cc2)CC1)c1cnc2ccccc2n1	1	-2	5	-2	0	i	.	.
Cc1cnc(NC(=O)Cc2ccc(S(=O)(=O)N3CCOCC3)s2)s1	4	4	-2	2	-4	i	.	.
